Reference: PubChem BioAssay AID463183 (Sanford-Burnham Center for Chemical Genomics, 2010)
This is one part of the list. The source made the active and inactive calls.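 The calls were made as follows: active = inhibition of lipid droplet metric at least 50%, with more than 300 cells in each of four replicates; inconclusive = wells under 300 cells, flagged as toxic or low count; inactive = the rest.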

Experiment: blockers of oleate-driven lipid droplets in liver cells – imaging, AML12 mouse hepatocytes, single concentration, high-content, confirmation (AID 463183);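 as to cell count: cells counted after overnight compound exposure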;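 as to inhibition: plate controls were DMSO with oleic acid for no effect and 5 µM Triacsin-C for full effect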
Conditions: BODIPY lipid droplet imaging, at 5.2 µM, droplets induced with 100 µM oleic acid; cell count: measured here: cell count, cytotoxicity; inhibition: stronger effect = higher value

Row | Structure (SMILES) | cell count | inhibition
1 | COc1ccc(C(C(=O)NC(C)(C)C)N(Cc2ccc(F)cc2)C(=O)CCC(=O)Nc2cc(C)on2)cc1 (configuration not stated) | 1630 cells | 108% (active)
2 | CCCCN1C(=O)/C(=C/C=C2/C=Cc3ccccc3N2CC)SC1=S | 1580 cells | -4.78% (inactive)
3 | CCc1ccc(NC(=O)C(C)OC(=O)/C=C/c2cccc([N+](=O)[O-])c2)cc1 (configuration not stated) | 1510 cells | 48% (inactive)
4 | Cc1ccc(N2C(=O)C(NC(=O)c3c(F)cccc3F)(C(F)(F)F)C3=C2CC(C)(C)CC3=O)cc1 (configuration not stated) | 1590 cells | 87.5% (active)
5 | CCOC(=O)C1=C(CC)OC(N)=C(C#N)C1c1ccc(F)cc1F (configuration not stated) | 1680 cells | 10.3% (inactive)
6 | COc1ccc(Cl)cc1NC(=O)CN(C)C(=O)CCCc1c[nH]c2ccccc12 | 1450 cells | 85% (active)
7 | Cc1c(C(=O)NCc2ccccc2)cnn1-c1ccccc1 | 1670 cells | 26.9% (inactive)
8 | CN(C)c1ccc(Nc2c3c4c(cccc4n(C)c2=O)C(=O)c2ccccc2-3)cc1 | 1580 cells | 14.8% (inactive)
9 | O=[N+]([O-])c1ccccc1N/N=C1\CCc2ccccc21 | 1520 cells | 31.2% (inactive)
10 | O=C1Nc2ccc(Br)cc2/C1=N/N=C/C1=C(N2CCOCC2)C(=C\c2ccccc2)/CC1 | 1660 cells | 65.8% (active)
11 | O=C(CN1CCc2cc3c(cc2C1)OCCCO3)Nc1ccccc1 | 1530 cells | 15.8% (inactive)
12 | CCOc1ccc(CCNC(=O)CCc2nnc3ccc(N4CCCC4)nn23)cc1OCC | 1650 cells | 100% (active)
13 | CC(NC(=O)c1cccc2ccccc12)c1ccc2c(c1)CCCC2 (configuration not stated) | 1640 cells | 98.5% (active)
14 | COc1ccc(/C=C(\NC(=O)c2ccc(OCC(C)C)cc2)C(=O)OCc2ccco2)cc1 | 1460 cells | 91.6% (active)
15 | COCCCNC(=O)CN1C(=O)CSc2ccc(S(=O)(=O)N3CCOCC3)cc21 | 1530 cells | -1.8% (inactive)
16 | Cn1c(=O)[nH]c(=O)c2c1nc(N1CCN(C(c3ccccc3)c3ccccc3)CC1)n2CCO | 1570 cells | 78.2% (active)
17 | COc1cc(/C=N/NC(=O)Nc2ccccc2)ccc1OCCOc1ccccc1C | 1640 cells | -21.6% (inactive)
18 | COc1cccc(/C=C(/CC(=O)Nc2ccc(N3CCOCC3)cc2)c2nc3ccccc3s2)c1 | 1580 cells | 94.7% (active)
19 | CCCN(CCC)c1ccc(C(O)c2nnc(-c3ccccc3)o2)cc1 (configuration not stated) | 1610 cells | 106% (active)
20 | CCOc1ccc(CCNC(=O)Nc2ccccc2)cc1OCC | 1550 cells | 109% (active)
21 | COc1ccc(OC)c(-c2csc(-c3cccs3)n2)c1 | 1580 cells | 13.4% (inactive)
22 | CCCN(CCC)c1nc2c(C)cccn2c(=O)c1/C=C1/SC(=S)N(Cc2ccco2)C1=O | 1560 cells | 51.2% (inactive)
23 | CC(C)(C)NC(=O)Cn1cnc2cc([N+](=O)[O-])ccc2c1=O | 1630 cells | 21.8% (inactive)
24 | CCCc1ccc(-c2csc(NC(=O)Cc3cccs3)n2)cc1 | 1560 cells | 104% (active)
25 | Cc1cc(C(=O)NC2CCCc3c2cnn3-c2cccc(C)c2C)c(C)o1 (configuration not stated) | 1560 cells | 78.5% (active)
26 | Cc1cc(NC(=O)CSc2nc(C(C)C)nc3sc4c(c23)CCC(C)C4)no1 (configuration not stated) | 1700 cells | 105% (active)
